Laboratory results reported in PubChem BioAssay (NCI).
About 79,000 compounds went through this panel and 15% of them were active in at least one assay; those are over-represented in the sample as a whole. A number with no mark means an inactive call. Activity calls are given as the source filed them. No stated cut-off is given here; in the data, active means growth inhibition above about 70%; inactive means the rest.

How the values were obtained:
[1] = NCI Yeast Anticancer Drug Screen. Data for the rad50 strain (AID 155);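 further: 0% = growth of vehicle-only cultures of the same strain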; conditions: S. cerevisiae rad50 strain growth inhibition; at 50.0 µM; active compounds read high
Outline: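 Yeast carrying a defined DNA repair defect were exposed to test compounds, and growth was compared with vehicle-treated controls to give percent inhibition.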

[2] = NCI Yeast Anticancer Drug Screen. Data for the mec2-1 strain (AID 157); conditions: S. cerevisiae mec2-1 strain, at 50.0 µM, active compounds read high
Outline: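 Strain: mec2-1 (DNA repair/cell cycle alteration). Compound exposure, then growth measured; inhibition expressed relative to vehicle.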

[3] = NCI Yeast Anticancer Drug Screen. Data for the sgs1 mgt1 strain (AID 161);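 further: 0% = growth of cultures given vehicle only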; conditions: S. cerevisiae sgs1 mgt1 strain, at 50.0 µM, active compounds read high
Outline: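 Test agents were incubated with a DNA-repair-mutant yeast strain. Growth was then read and compared against vehicle-treated controls.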

[4] = NCI Yeast Anticancer Drug Screen. Data for the cln2 rad14 strain (AID 165);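 further: 0% = growth equal to vehicle treated cultures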; conditions: S. cerevisiae cln2 rad14 strain, at 50.0 µM, active compounds read high
Outline: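 Compounds are applied to the cln2 rad14 yeast strain, and growth is then compared with that of vehicle-treated cultures to give inhibition.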

[5] = NCI Yeast Anticancer Drug Screen. Data for the bub3 strain (AID 167); conditions: S. cerevisiae bub3 mutant strain, at 50.0 µM, active compounds read high
Outline: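 Compounds were applied to a genetically altered yeast strain carrying a cell-cycle control defect. Growth inhibition was scored against vehicle-treated controls.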

[6] = NCI Yeast Anticancer Drug Screen. Data for the mlh1 rad18 strain (AID 175); conditions: S. cerevisiae mlh1 rad18 strain growth inhibition; at 50.0 µM; active compounds read high
Outline: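 Read-out is yeast growth inhibition, calculated against vehicle-only controls. The compound was applied to a strain engineered with DNA damage repair alterations.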

Structure (SMILES) | growth inhibition [1] | growth inhibition [2] | growth inhibition [3] | growth inhibition [4] | growth inhibition [5] | growth inhibition [6]
COc1ccc(C)cc1OC | 26.3% | 12.9% | 1.3% | 0.6% | -8.2% | -5.65%
CC1NC(=O)NC1CCCCCC(=O)O (centres undefined) | 8.3% | 11.4% | 13.8% | 12.5% | 4.6% | 17.3%
O=S(=O)(O)c1cc(O)c2c(N=Cc3ccccc3O)c(S(=O)(=O)O)ccc2c1 | 5.15% | -9.6% | 6.55% | -2.45% | 17% | 8.3%
Cc1cc(N2CCC(N3CCCC3)CC2)nc(/N=C(\N)Nc2ccc(Cl)c(Cl)c2)n1 | 18.1% | -2.25% | -6.05% | -3.7% | 4% | 34%
O=C(O)CCCC(=O)O | -36.5% | -0.7% | -22.6% | -21.4% | -51.6% | 4.5%
CC12CC3CC1C(C(=O)O2)C3C(=O)O (centres undefined) | -20.6% | -27.5% | -25.8% | 5.85% | -7.2% | -8.8%
CC(C)(C)c1cc(O)c(C(C)(C)C)cc1O | 12.1% | -0.05% | 6.05% | -1.85% | 0.15% | 11.2%
Cc1cc(=O)[nH]c(NN=C2CCCC2)n1 | -27.9% | -52.5% | -35.4% | -2.6% | -33.5% | -27.1%
CS(=O)CC1=NC(=N)N=C1CS(C)=O (centres undefined) | -9.75% | -11.2% | 12.1% | -22.1% | 2.85% | 5.75%
CCN=c1cc2sc3cc(NCC)c(C)cc3nc-2cc1C | -22.1% | -35.8% | -16.4% | -14.4% | -15.4% | -22.6%
Cc1ccc(C(=O)c2ccccc2)c(C)c1 | 8.65% | -1.75% | 0.6% | -10.4% | -2.5% | 28.6%
COc1cc2c(cc1O)CC[C@@H]1C2CC[C@@]2(C)C1CC[C@@H]2O (some centres undefined) | -11.6% | -13.4% | -15.2% | -26.6% | -13.8% | 18.3%
CC(=O)CC(=O)N(C)C | 0.3% | -0.6% | 6.9% | -13.9% | -2.5% | 24.2%
O=c1cc(-c2ccccc2)nc2cc(-c3ccco3)[nH]n12 | -8.1% | -14.7% | -6.05% | 7.9% | -2.6% | -3.85%
CC(C(=O)O)(C1CCCCC1)C1(O)CCCCC1 (centres undefined) | 29.8% | 45.5% | 39.9% | 59.5% | 62.5% | 29.5%
O/N=C/c1ccc(O)cc1O | -11.9% | -5.45% | -32.1% | -29.9% | 17.9% | -33.4%
CC(=O)c1sc2c(c1OC(=O)c1ccc(Cl)cc1Cl)c(=O)n(-c1ccccc1)c(=S)n2-c1ccccc1 | -3.95% | -23.3% | -19.4% | -5.65% | -6.55% | -3.85%

Structure (SMILES) | growth inhibition [1] | growth inhibition [2] | growth inhibition [3] | growth inhibition [4] | growth inhibition [5] | growth inhibition [6]
CC1Cc2ccccc2O1 (centres undefined) | 2.7% | 0.35% | -3.7% | -2.35% | 2.9% | 11%
COc1ccc2c(NCCCCCCCCNc3c4ccccc4nc4cc(OC)ccc34)c3ccccc3nc2c1 | 90.8% (active) | 91.4% (active) | 91.8% (active) | 89.3% (active) | 90.8% (active) | 88.3% (active)
Cc1ccc(S(=O)(=O)O)c(C)c1 | 19.3% | -4.35% | 14.4% | 19.9% | -0.9% | 23.8%
COc1cc(C(N)=O)cc(OC)c1OC | 2.9% | -9.5% | -0.35% | 4.9% | 4.95% | -2.65%
COC(=O)C(C)Oc1ccc(OC#N)cc1 (centres undefined) | -21.3% | -14.1% | 8.9% | -3% | 6.25% | 23.5%
Cc1cc(N)c(S(=O)(=O)O)c(N)c1 | -31.9% | 5.65% | -4% | -15.1% | 11.8% | -57.8%
NC(C(=O)O)C(O)c1ccco1 (centres undefined) | 6.6% | -0.1% | 3.95% | 13.8% | 3.75% | 6.75%
CSC(=N\N=C\c1ccc(N(C)C)cc1)/N=C/N(C)C | -4.3% | -8.15% | 6.05% | 7.65% | 18.6% | 25.1%
Cc1ccc(C)n1-c1ccsc1C(=O)NNC(=O)CCl | -13.8% | -17.8% | 2.25% | 22.9% | -14.5% | -3.85%
C=C[Si](OC(C)=O)(OC(C)=O)OC(C)=O | 27.2% | -13.2% | 0.85% | 14.7% | 13.7% | 1.65%
Nc1nc(N)c(N=Nc2ccc(C(=O)O)cc2)c(N)n1 | -3.65% | 7.35% | 3% | 19.6% | 19% | 22.4%
CCOc1ccc(I)cc1 | 10.9% | 11.8% | -17.5% | 36.8% | -0.75% | -11.7%
CC1(O)CCCCC1O (centres undefined) | -8.1% | -37.6% | -8.3% | -20.9% | -13.8% | -15.3%
CN(C)c1ccc2oc(=O)c3ccccc3c2c1 | 6.05% | 7.55% | 1.55% | -2% | 0.5% | -33%
O=[N+]([O-])c1cccc(N=Nc2ccc(O)cc2O)c1 | 30.6% | -5.65% | 65.5% | 15.6% | 4.2% | 20.6%
Nc1ccc(C(=O)c2ccc(N)c(Br)c2)cc1Br | 15% | -0.85% | 6.6% | -77.9% | 43.3% | 4.05%
Cc1cc(O)ccc1O | 31% | 25.1% | 7% | -5.05% | 3.5% | 42.3%
